Source: PubChem
The sample as a whole holds a higher share of hits than the screen did.
FECH block – inhibitors of human ferrochelatase, primary screen, biochemical, purified FECH, Ni-mesoporphyrin absorbance. Ferrochelatase, mitochondrial (Homo sapiens), P22830. Ni-mesoporphyrin absorbance 550 nm. calls only at 10 µM (by protocol). 20,000 compounds, 3.3% hits. AID 1671448, 2021;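 active means enzyme reaction rate more than 3 SD below the solvent-only control wells on the same plate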;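 further: lower slope than DMSO wells means FECH inhibition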
Starred values were filed as active, the others as inactive; i = inactive; + = active, no number.

SMILES	FECH block
CC(C)CN(CC(C)C)c1ncc(NS(=O)(=O)c2ccccc2)cc1C(=O)O	i
Cc1noc(CSCC(=O)Nc2cc3c(C)cc(=O)oc3cc2C)n1	i
CN(Cc1ccccc1)Cc1cc(=O)n2[nH]c(-c3ccc(C(C)(C)C)cc3)nc2n1	i
CCc1ccccc1NC(=O)C(=O)N1CCN(C)C2(CCN(C)CC2)C1	i
Cc1cccc(N2CCN(c3ncc(NS(=O)(=O)c4ccccc4C)cc3C(=O)O)CC2C)c1 (configuration not stated)	i
CCOc1ccc(S(=O)(=O)NCCn2c(C(F)(F)F)nc3cccnc32)cc1	+
CN1C(=O)C(CCC(=O)N2CCCOCC2)(Cc2ccccc2)c2ccccc21 (configuration not stated)	i
CCn1ncnc1CN1CCOc2c(O)cc(-c3nc4ccccc4s3)cc2C1	i
CCCn1c(CNS(=O)(=O)c2cc(C)ccc2C)nc2cccnc21	i
Cc1ccc(CN2CCCN(CC(=O)NCCc3ccccc3)S2(=O)=O)cc1	i
COCc1nc2cccnc2n1C1CCN(S(=O)(=O)c2ccc(NC(C)=O)cc2)CC1	+
Cc1cccc(C(C(=O)NCCn2ccnc2)N(C)C)c1 (configuration not stated)	i
CCS(=O)(=O)N1CCN(c2cc(-c3ccc(C)cc3)ncn2)CC1	i
Cc1cnc(NCc2ccc(C(=O)N(C)C)o2)nc1N(C)C	i
Cc1ccc(C)c(CN2CC(=O)N(Cc3cccc(C(F)(F)F)c3)c3ccccc3S2(=O)=O)c1	i
CCc1c(C)nc2ncnn2c1Sc1ccc(NC(=O)c2ccccc2C)cc1	+
COc1ccc(CCC(=O)NC2CC(=O)N(c3cccc(OC)c3)C2)cc1 (configuration not stated)	i
CC(C)c1nc(CN(C)C(=O)c2ccc3c(c2)OCC(=O)N3)cs1	i
Cn1nc(C(=O)NCc2ccccc2)c2c1CCN(C(=O)c1ccccc1)C2	i
COc1ccc(Nc2nc(N3CCC(C)CC3)nc3c2cnn3-c2ccccc2)cc1	+
Cc1ccccc1-c1nc2nc(CNc3ccc(Br)cc3)cc(=O)n2[nH]1	+
CCO[C@H]1COC[C@@H]1NC(=O)c1onc2ccccc12	i
OCC1(O)CCCN(Cc2nnc(-c3ccccc3)o2)CC1 (configuration not stated)	i
CCCC(=O)N(Cc1nc2nc(C)cc(C)n2n1)c1ccccc1	+
Cc1ccc(-c2nc3cccnc3n2CCNS(=O)(=O)c2ccc(C)cc2C)cc1	i
SMILES	FECH block
CCN1C(SCC(=O)Nc2ccc(Cl)cc2F)=NS(=O)(=O)c2ccccc21	+
CNC(=O)C1CCC(Cn2c(=O)c3sccc3n(CC(=O)Nc3ccc(OC)cc3)c2=O)CC1 (configuration not stated)	i
CCCn1c(CNS(=O)(=O)c2ccc(C)cc2C)nc2cccnc21	i
Cc1cc(N(C)C)nc(N2CCN(S(=O)(=O)c3ccc(C)c(C)c3)CC2)n1	i
Cc1ccc(C2(O)CCN(Cc3cc(C#CCO)cs3)CC2)nc1	i
Cc1ccc(F)c(C(=O)NC(C)c2nnc3n2CCNCC3)c1Cl (configuration not stated)	i
COc1ccc(NC(=O)CSc2cc(N3CCCCC3)ncn2)cc1OC	i
O=C(c1cccs1)N1CC[C@@H](c2ccc3ccccc3c2)[C@H](O)C1	+
Cc1cccc(CN2CCCN(CC(=O)Nc3cc(C)cc(C)c3)S2(=O)=O)c1	+
Cc1cc2n(n1)CCC(=O)N2Cc1ccc(C(=O)Nc2cccc(F)c2)cc1	i
CCc1nc(OCC(=O)NCc2ccc(C)cc2)c2c(C)c(C)oc2n1	i
Cc1nonc1C(=O)N(C)CCCc1cnn(C)c1	i
COc1ccccc1CNC(=O)c1[nH]cnc1C(=O)NCCc1c[nH]c2ccccc12	i
CCCc1cc(Sc2ccc(NC(=O)c3cc(OC)c(OC)c(OC)c3)cc2)n2ncnc2n1	i
Cc1ccc(C2=CC(c3ccc(Cl)cc3)n3nc(NC(=O)C(C)C)nc3N2)cc1 (configuration not stated)	i
Cc1nc2nc(-c3ccccc3)nn2c(Sc2ccccc2NC(=O)c2ccccc2)c1C	i
CC(C)Cc1cc(CNc2ncnc3sc4c(c23)CCNC4)no1	i
CC(CCNC(=O)CC1CCN(S(=O)(=O)c2ccccc2)CC1)N1CCCC1 (configuration not stated)	i
COC(=O)c1ccc(C(=O)Nc2sc3c(c2-c2nc4ccccc4s2)CCN(C)C3)cc1	i
CC(C)O[C@H]1CN(C(=O)c2cnc(-c3ccccc3)nc2)C[C@@H]1O	i
CCc1ccc(NC(=O)CN2CCN(Cc3ccc(F)cc3Cl)S2(=O)=O)cc1	i
